# In all, about 1,500 compounds went through this assay and about 950 (63%) were called active. The set was probably picked from earlier hits. These entries were drawn from the full list. Values without a mark were called inactive. No stated cut-off is given here; in the data, active means inhibition above about 25%; inactive means the rest.
# Molecular target: Major prion protein (Homo sapiens) (UniProt P04156)
# Assay: confirmation of inhibitors of cell surface human prion protein, confirmation, cell-based, TR-FRET (AID 743200)
# Conditions: cell surface PrPC level, at 13.8 µM, active compounds read high
row,SMILES,inhibition
1,CC(=O)Nc1cccc(OCC(=O)/C=C2\N(C)c3ccccc3C2(C)C)c1,20.8%
2,Cc1nc(/N=C(\N)NC(=O)NC2CCCCC2)nc2ccccc12,29.3% (active)
3,COc1ccc2c(Cl)c(-c3nnco3)sc2c1,37.6% (active)
4,CCc1nc(SCC(=O)NNC(=O)c2ccc(C)cc2)c2ccccc2n1,118% (active)
5,Cc1cccc(NC(=O)c2nc(S(=O)(=O)Cc3ccccc3)ncc2Cl)c1,39.3% (active)
6,CC1(C)Cc2ccccc2-c2[nH]c(=S)[nH]c(=O)c21,81.8% (active)
7,CC(=O)N1CCCc2cc(S(=O)(=O)N3CCCC(C(=O)NCc4ccc(Cl)cc4)C3)ccc21 (stereo not drawn),17.2%
8,CO[C@H]([C@H](C)/C=C/N(C)C=O)[C@@H](C)C(=O)CC[C@H](C)[C@H](O)[C@H](C)[C@H]1OC(=O)/C=C/C(C)=C/[C@H](O)[C@H](OC)C[C@@H]2C=CC[C@@H](C[C@H](OC)[C@@]3(CO3)[C@@H](OC)C[C@@H](OC)[C@@H]1C)O2,32.5% (active)
9,CCC(C)(O)C(=O)OC1C(=O)OC2CC3C(C)=CC(=O)C(O)C3(C)C3C4(O)OCC23C1C(C)C4O (stereo not drawn),98.8% (active)
10,Cc1ccsc1C(=O)OCC(=O)Nc1cccc(F)c1,8.25%
11,O=C(Cc1ccccc1)Nc1cccc(NC(=O)c2ccccc2)c1,11.2%
12,O=C(Nc1ccc(C2CC2(Cl)Cl)cc1)c1cccc([N+](=O)[O-])c1 (stereo not drawn),24.7% (active)
13,O=C(Nc1cccn(Cc2ccccc2Cl)c1=O)NC1CCCCC1,15.9%
14,Cc1ccc(CSc2ccc(S(=O)(=O)N3CCCCC3)cn2)cc1,6.8%
15,O=C(/C=C/c1ccc([N+](=O)[O-])o1)NNC(=O)c1ccc(F)cc1,64.6% (active)
16,CCc1c(C)nc2cc(-c3cccs3)[nH]n2c1=O,41.7% (active)
17,CN(C)CCNC(=O)c1ccc(Cl)c2cc3ccccc3nc12,45.2% (active)
18,Cc1ccc(NC(=O)c2sc3nc(N)c(C#N)cc3c2N)cc1,35.3% (active)
19,CCCOc1ccc(C2C(C(=O)c3ccc(C)o3)=C(O)C(=O)N2CCCn2ccnc2)cc1 (stereo not drawn),52.6% (active)
20,Cc1[nH]n(-c2ccccc2)c(=O)c1/C=N/NC(=O)c1ccoc1C,60.1% (active)
21,CC(=O)N1CCCc2cc(S(=O)(=O)N3CCCC(C(=O)N4CCN(c5cccc(Cl)c5)CC4)C3)ccc21 (stereo not drawn),38.3% (active)

row,SMILES,inhibition
1,O=C(CC(O)(C(F)(F)F)C(F)(F)F)Nc1ccc(Cl)c(Cl)c1,58.3% (active)
2,O=C(NC(Nc1nc2ccc([N+](=O)[O-])cc2s1)(C(F)(F)F)C(F)(F)F)c1ccccc1,65.9% (active)
3,O=C(Nc1ccc(N2CCN(C(=O)c3ccccc3)CC2)c(Cl)c1)c1cccnc1,12.3%
4,Cn1c(=S)sc2ccc3ccccc3c21,75.4% (active)
5,O=C(COC(=O)c1ccccc1SCC(=O)NC1CCCCC1)NC1CCCCC1,24.6% (active)
6,Cc1ccnc(NC(=O)C2CCN(S(=O)(=O)c3c(C)c(C)cc(C)c3C)CC2)c1,20.7%
7,COc1ccc(C(=O)Nc2nc(-c3ccc(S(=O)(=O)N4CCOCC4)cc3)cs2)cc1,27.4% (active)
8,CC(=O)N1c2ccc(S(=O)(=O)N3CCCC(C(=O)Nc4cccc(F)c4)C3)cc2CC1C (stereo not drawn),49.1% (active)
9,CCCCNc1c(-c2cccc(Sc3ccc(OC)cc3)c2)nc2ccccn12,17%
10,CC(=O)c1sc2nc(SCC(=O)N3CCCCC3)[nH]c(=O)c2c1C,28.8% (active)
11,CCOC(=O)c1c(C)[nH]c(=S)c(C#N)c1-c1ccccc1,43.5% (active)
12,CCCCCCCCCCCCn1ccc(=N)cc1,38.5% (active)
13,Fc1ccc2[nH]c3c(N4CCSCC4)ncnc3c2c1,35.3% (active)
14,N#Cc1ccc(OCC(=O)Nc2nc(-c3ccccn3)cs2)cc1,18.7%
15,O=C1CCCC2=C1C(c1cccs1)n1nc(SCc3ccccc3)nc1N2 (stereo not drawn),20%
16,CCCCCCCCn1c2c(c(=N)c3c1CCC3)CCCC2,44.9% (active)
17,Cc1cc2cc(CNC(=O)c3ccc(S(=O)(=O)N4CCOCC4)cc3)ccc2[nH]1,15.2%
18,CCCCC(=O)NC(c1ccc(OC)c(OC)c1)c1ccc2cccnc2c1O (stereo not drawn),26.9% (active)
19,FC(F)(F)c1cccc(NC(=S)OC2CCC23CCC(c2ccccc2)CC3)c1 (stereo not drawn),15.7%
20,Cc1cc2ccccc2n1CCNC(=O)COc1ccc2ccccc2c1,48.4% (active)
21,CN1/C(=C\C(=O)c2oc3ccccc3c2N)C(C)(C)c2ccccc21,49.3% (active)

row,SMILES,inhibition
1,Cc1cccc(CS(=O)(=O)c2ncc(Cl)c(C(=O)Nc3ccc(F)cc3)n2)c1,15.9%
2,CCCc1nc(SCC(=O)Nc2ccc(S(=O)(=O)N(C)C)cc2)c2ccccc2n1,90.7% (active)
3,COc1ccc(S(=O)(=O)N2CCOCC2)cc1NC(=O)CSc1ncnc2ccccc12,92.1% (active)
4,COc1cc(-n2c(=S)[nH]c3ccc(C)cc3c2=O)c(Cl)cc1Cl,46.2% (active)
5,COc1cccc2sc3cc(NCC[C@@H]4CCCN4C)ccc3c(=O)c12,46% (active)
6,COC(=O)CSc1nc(C2CC2)nc2ccccc12,35.9% (active)
7,NC(=O)C1CCN(Cc2nc3c(Br)cc(Br)cc3c(=O)[nH]2)CC1,41.7% (active)
8,O=C(Oc1ccccc1)Oc1ccc2c(c1)oc(=O)c1ccccc12,40.9% (active)
9,COc1ccc(OC)c(NC(=O)c2cc(-c3cc(F)ccc3OCC3CCCO3)n[nH]2)c1 (stereo not drawn),10.2%
10,O=C(c1ccc(F)cc1)c1cn(Cc2ccc(F)cc2)c2cc3c(cc2c1=O)OCCO3,90.5% (active)
11,O=c1[nH]cccc1-c1nc2ccccc2n1Cc1ccc(Cl)cc1,35.3% (active)
12,CC(=O)c1nc(N2C(=O)C3CC=C(C)CC3C2=O)sc1C (stereo not drawn),18%
13,Cc1sc2ncnc(SCC(=O)Nc3ccc(CN4CCCC4)cc3)c2c1C,53.1% (active)
14,COC(=O)Cc1[nH]n(-c2nc3ccccc3s2)c(=O)c1C(C)=Nc1ccc(OC)cc1,5.13%
15,N#Cc1c(-c2cccs2)nc(SCC(=O)c2ccc(Br)cc2)[nH]c1=O,74.2% (active)
16,Cc1ccc(Oc2cnn(-c3ccccc3)c(=O)c2Br)cc1,51.9% (active)
17,COc1ccc(NC(=O)COC(=O)CNC(=O)C2CCCCC2)cc1,3.04%
18,N#C/C=C1\Sc2ccccc2C(=O)N1CC(=O)N1CCN(S(=O)(=O)c2ccccc2)CC1,67.5% (active)
19,Cc1ccc(CNC(=O)Nc2nnc([C@H]3C[C@H](O)[C@@H](CO)O3)s2)cc1,-0.76%
20,CCOC(=O)c1c(-c2ccccc2)oc2cc(Br)c(O)cc12,90.9% (active)
21,C=CCNC(=O)CSc1nc2scc(-c3ccco3)c2c(=O)n1CC=C,31.3% (active)
